Hits are enriched below; roughly 6.6% of the tested compounds scored in any of these assays.
MCF10A rerep: induces DNA re-replication in MCF 10a normal breast cells; AID 624296; MCF 10A DNA re-replication, Hoechst nuclear intensity, 48 h; 2.9% of 350,000 active; Potency, µM (top dose mostly 46.1 µM), inactives show at the top dose activity, positive = re-replication, usual class: activators; further: % of control where 0% means no effect; nearly all actives have a fitted effect of over 50% in size
KB-V1 MDR tox: KB-V1 MDR subline cytotoxicity; KB-V1 MDR cells viability, CellTiter-Glo, 72 h; Potency, µM (top dose mostly 46.1 µM), usual class: cytotoxic; 3.4% of 400,000 active; AID 1347076; further: on the % scale 0 is the no-effect control and ±100 the full control effect; nearly all actives have a fitted effect of over 60% in size
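In this primary screen, KB-V1 cells overexpressing P-gp are incubated with library compounds (lowest to highest concentration) for 72 h at 37 degrees C before a luminescent ATP viability read.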
SW480 rereplic: induces DNA re-replication in SW480 colon adenocarcinoma cells; SW480 DNA re-replication, Hoechst DNA content imaging, 48 h; Potency, µM (titrated, usually from 46.1 µM), for the others: at the highest dose re-replication activation, actives largely listed as activators; 1.8% of 340,000 active; AID 624297; further: % of control where 0% means no effect; nearly all actives have a fitted effect of over 55% in size
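SW480 cells exposed to compounds for 48 hr at 37 C, 5% CO2, then Hoechst-stained 40 min. Nuclear DNA content imaged by fluorescence scanning (405 nm excitation, 500-530 nm emission); re-replication scored as increased high-intensity nuclei.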
KB-3-1 tox: kills parental KB-3-1 adenocarcinoma cells; Potency, µM (titrated, usually from 46.1 µM), most hits filed as cytotoxic; 1.4% of 400,000 active; AID 1347075; KB-3-1 viability, CellTiter-Glo ATP luminescence, 72 h; further: on the % scale 0 is the no-effect control and ±100 the full control effect; nearly all actives have a fitted effect of over 60% in size
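KB-3-1 cells, DMEM (no phenol red) + 10% FBS; compound by pin transfer, 72 h, 37 °C. Readout: CellTiter-Glo luminescence after 10 min. Data normalized, curve-fitted.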
RGS4 inh: blocks human RGS4-accelerated GTP hydrolysis; AID 504845; Transcreener GDP fluorescence polarization, RGS4-accelerated GTP hydrolysis; Potency, µM (series often up to 114 µM), for inactives: at the highest dose activity change, negative = inhibition, actives largely listed as inhibitors; P49798; 0.039% of 390,000 active; further: on the % scale 0 is the no-effect control and ±100 the full control effect; nearly all actives have a fitted effect of over 75% in size
Target sequence (P49798 whole entry, looked up): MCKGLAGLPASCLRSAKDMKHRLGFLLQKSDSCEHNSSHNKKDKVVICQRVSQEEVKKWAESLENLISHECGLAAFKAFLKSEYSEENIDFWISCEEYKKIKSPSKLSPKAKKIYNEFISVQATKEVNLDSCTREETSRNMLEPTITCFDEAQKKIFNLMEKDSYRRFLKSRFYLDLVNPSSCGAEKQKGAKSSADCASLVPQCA
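MLSMR compounds (23 nl, pin-transferred) preincubated 10 min at room temperature with a 500nM (2x) first reagent, then RGS4 at 900nM (2x) plus Transcreener GDP mix added; fluorescence polarization (620/688 nm) read before and after 90 min at 30 °C.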
TSG101-PTAP inh: blocks PTAP/TSG101 interaction to inhibit HIV-1 budding; Q99816; Fluorescence polarization, FITC-PTAP peptide / Tsg101 binding; 340,000 tested, under 10 active; Potency, µM (highest dose often 115 µM), for the others: top-dose activity change, negative = inhibition, most hits filed as inhibitors; active means well fitted inhibition curve with a large enough effect in the main read-out, with a control signal flat, not every such curve was filed as active; inconclusive means small, poorly fitted or top-dose-only effect, or effect the other way, or a change in a side signal; inactive means no such curve, though single readings can be large or run the other way; further: % of control where 0% means no effect
Target sequence (Q99816 whole entry, looked up): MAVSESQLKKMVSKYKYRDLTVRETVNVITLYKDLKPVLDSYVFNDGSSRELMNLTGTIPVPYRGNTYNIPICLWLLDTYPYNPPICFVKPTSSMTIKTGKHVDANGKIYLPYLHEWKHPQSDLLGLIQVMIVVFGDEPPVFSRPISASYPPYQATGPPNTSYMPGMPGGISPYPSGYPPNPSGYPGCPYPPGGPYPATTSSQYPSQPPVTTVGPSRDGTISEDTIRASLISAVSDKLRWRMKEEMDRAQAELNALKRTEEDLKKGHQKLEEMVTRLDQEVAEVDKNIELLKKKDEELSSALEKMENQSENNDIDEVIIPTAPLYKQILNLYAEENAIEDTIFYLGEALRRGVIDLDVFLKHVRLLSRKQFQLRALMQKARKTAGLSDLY
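Compounds were pin-transferred onto Tsg101 binding domain (10 uM final) in HEPES pH 7.5 buffer, then FITC-PTAP peptide was added at 50 nM final. After 20 min at RT, polarization reported peptide displacement across a qHTS concentration series.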
Active calls of the source: *; i = inactive; u = inconclusive; x = no result given; [ ] = remark or other dose. Unless noted, the call rests on the fitted dose curve; in most records, active means well fitted curve in the direction sought with a large enough effect; inconclusive means small, poorly fitted or top-dose-only effect, or another doubt; inactive means no such curve, though single readings can be large; an effect the other way counts as inactive or inconclusive. Potency means the concentration at half of the fitted maximal effect.

SMILES	MCF10A rerep	KB-V1 MDR tox	SW480 rereplic	KB-3-1 tox	RGS4 inh	TSG101-PTAP inh
CC(=O)c1ccc(NC(=O)COc2ccccc2-c2nc(-c3cccc(C)c3)no2)cc1	x	i	x	i	-9.8%	x
COc1ccc(-c2nn3c(-c4cc(-c5ccccc5)n[nH]4)nnc3s2)cc1	x	u	x	u	-29.6%	x
COc1cccc(Oc2cnc(N)nc2-c2ccc(OC)cc2O)c1	6.51µM*	2.59µM*	7.31µM*	6.51µM*	-22.4%	0.1%
C[C@H](NC(=O)c1nc[nH]c1C(=O)N[C@@H](Cc1ccccc1)C(=O)OC(C)(C)C)C(=O)OC(C)(C)C	u	u	14.6%	u	-6.4%	u
O=C(NC(=S)Nc1ccc(S(=O)(=O)Nc2ncccn2)cc1)c1ccc(Br)cc1	2.0%	i	18.4µM*	i	-47.0%	-7.7%
Cc1nc(=S)c2ccccc2[nH]1	-1.3%	i	-6.0%	i	-6.9%	-6.4%
Cc1ccc(NC(=O)Cn2c(=O)n(-c3ccc(Cl)c(Cl)c3)c(=O)c3c(C)c(C)sc32)c(C)c1	x	i	x	i	11.0%	x
COc1cc2c(cc1NC(=O)C(C)OC(=O)C1CC(=O)N(Cc3ccco3)C1)oc1ccccc12 (stereo unspecified)	u	i	-1.0%[9.22 µM]	i	-28.3%	-0.8%
FC(F)(F)c1nnc2c(Sc3ccccn3)nc3ccccc3n12	u	u	u	u	3.8%	-0.4%
Cc1cccn2c(=O)c3cc(C#N)c(=NC(=O)c4ccccc4)n(Cc4ccco4)c3nc12	2.31µM*	u	7.31µM*	i	u	-2.3%
CCOC(=O)COc1cccc2c(=O)n(CC(=O)NCc3ccc4c(c3)OCO4)ccc12	u	i	7.31µM*	u	18.8%	-1.1%
CC1(C(=O)Nc2ccccc2)CCN1C(=O)Cc1ccc(-c2ccccc2)cc1 (stereo unspecified)	x	i	x	i	x	x
Cc1ccc(C(C)C)c(OCCNCCc2ccccc2)c1	13µM*	i	u	i	12.7%	-0.2%
Cc1cccc(C)c1OCc1nc2ccccc2c(=O)n1/N=C/c1c[nH]c2ccccc12	7.6%	u	13.8%	u	-30.9%	-0.6%
CCN(CC(=O)Nc1c(F)cccc1F)C(=O)CCc1nc2ccccc2c(=O)[nH]1	-14.9%	i	29.1µM*	i	-17.2%	-1.6%
CSc1ncccc1C(=O)Nc1ccccc1N1CCOCC1	1.3%	20.6µM*	-11.0%	i	-32.4%	0.6%
COc1ccc(N2CCN(c3ncnc4scc(-c5ccc(C)cc5)c34)CC2)cc1	23.1µM*	u	u	u	-2.4%	-0.2%
CC(=O)Nc1ccn(C2CC3OCC(NC(=O)C(Cc4ccccc4)NC(=O)OC(C)(C)C)C3O2)c(=O)n1 (stereo unspecified)	x	x	x	x	-28.7%	x
Cc1nc2c(-c3ccc(Cl)cc3)cnn2c2c1CCC2	20.6µM*	i	1.8%	i	6.0%	-7.4%
COc1ccc(C(NC(C)=O)c2cc(Cl)c3cccnc3c2O)cc1OC (stereo unspecified)	u	i	1.64µM*	u	-1.0%	-2.4%
O=C(Nc1ccc(N2CCOCC2)c(Cl)c1)c1cc2ccccc2o1	13µM*	u	3.1%[9.22 µM]	u	-12.7%	0.5%
Cc1ccc(NC(=O)C2CCCN(S(=O)(=O)c3c(C)nn(C)c3C)C2)c(C)c1 (stereo unspecified)	x	i	x	i	4.9%	x
Clc1ccc(Nc2c3c(nc4ncnn24)CCC3)cc1	-2.5%	7.31µM*	-25.7%	i	6.2%	-0.1%
CC(C)C(=O)N1CCN(c2ccc(NC(=O)c3ccc4c(c3)OCCO4)cc2Cl)CC1	18.4µM*	2.91µM*	5.7%	u	-2.5%	-21.2%
CCSc1nsc(NC(=O)Nc2cccc(F)c2)n1	16.4µM*	u	u	u	6.4%[56.9 µM]	-4.3%
SMILES	MCF10A rerep	KB-V1 MDR tox	SW480 rereplic	KB-3-1 tox	RGS4 inh	TSG101-PTAP inh
CCc1c(C)c2ccccc2[nH]c1=O	x	2.31µM*	x	4.11µM*	x	x
CCC1(O)CC2CN(CCc3c([nH]c4ccccc34)C(C(=O)OC)(c3cc4c(cc3OC)N(C=O)C3C(O)(C(=O)OC)C(OC(C)=O)C5(CC)C=CCN6CCC43C65)C2)C1 (stereo unspecified)	u	16.4µM*	0.164µM*	0.0461µM*	-15.3%	-6.0%
CCC(C)OC(=O)/C(C#N)=C/c1ccc(-c2ccc(Br)cc2)o1 (stereo unspecified)	x	i	x	i	-6.9%	x
COc1ccc(NC(=O)C(=O)c2cc(C)n(-c3ccc(C)cc3)c2C)cc1Cl	x	i	x	u	29.3%	x
COC(=O)c1cc(C)ccc1/C=C1/Cc2c(C)cc(C)cc2C1=O	2.8%	16.4µM*	27.4%	i	-52.2%	0.0%
O=C(c1ccc(COc2ccc(Cl)cc2)o1)N1CCN(Cc2ccc3c(c2)OCO3)CC1	u	10.3µM*	15.3%	i	-4.0%	-5.8%
COc1ccc(NC(=O)CSc2nncs2)cc1S(=O)(=O)N1CCCCC1	4.2%	i	-2.2%	i	-9.0%	-2.3%
CCOC(=O)c1cc2c(=O)n3cccc(C)c3nc2n(Cc2ccco2)c1=NC(=O)c1cccnc1	5.4%	i	u	i	-35.5%	1.2%
CN(C)c1ccc(/C=C/c2ccnc3ccccc23)cc1O	x	i	x	i	x	x
Cc1cccc(CSc2ncc(Cl)c(C(=O)Nc3sc4c(c3C(N)=O)CCCC4)n2)c1	x	i	x	i	-20.8%	x
CCOc1ccccc1OCC(=O)Nc1ccc2[nH]c(=O)[nH]c2c1	1.4%	16.4µM*	3.2%	8.2µM*	-27.2%	-0.5%
COc1cc(NC(=O)Cn2ccc3ccccc3c2=O)cc(OC)c1OC	x	i	x	i	-2.4%	x
Clc1cccc(Cl)c1Cn1cnc2c(NCc3ccco3)ncnc21	15.8µM*	3.55µM*	10µM*	u	27.5%	-5.0%
O=C(Nc1ccc(N2CCOCC2)c(Cl)c1)c1ccc(F)cc1	u	14.6µM*	-7.3%	i	-8.0%	-0.3%
Cn1c(=O)c2c(nc(NCCO)n2CCc2ccccc2)n(C)c1=O	-3.7%	i	-15.8%	20.6µM*	-8.2%	-17.2%
COc1ccc(S(=O)(=O)N(Cc2nc(-c3ccc(Cl)cc3)no2)C2CCCCC2)cc1	x	x	x	x	12.7%	x
COc1cccc(-c2nnc3sc(CN4CCCCC4)cn23)c1	x	i	x	2.59µM*	-17.6%	x
COc1ccccc1CNC(=O)C(CC(C)C)N1Cc2ccccc2C1=O (stereo unspecified)	x	i	x	i	12.8%	x
Cc1ccc(S(=O)(=O)Nc2ccc3cn[nH]c3c2)cc1C	10.6%	i	2.5%	i	-8.7%	2.2%
Nc1ccc(/C=C/c2cccc3cccnc23)cc1	x	i	x	i	x	x
COc1ccc(Nc2ncnc3scc(-c4ccc(OC)cc4)c23)cc1	5.17µM*	3.26µM*	14.6µM*	4.11µM*	18.8%	7.0%

From PubChem BioAssay
